Sampled rows, rich in hits. Any-hit rate of the full collection: about 2.5%.
Cruzain Triton – cruzain (T. cruzi) inhibition with detergent; P25779; purified cruzain, Z-FR-AMC fluorescence, 0.01% Triton; Potency, µM, actives largely listed as inhibitors; actives 0.43% (n = 200,000); AID 1478; note: nearly all actives have a fitted effect of over 40% in size
Target sequence (P25779 123-467 limits assumed): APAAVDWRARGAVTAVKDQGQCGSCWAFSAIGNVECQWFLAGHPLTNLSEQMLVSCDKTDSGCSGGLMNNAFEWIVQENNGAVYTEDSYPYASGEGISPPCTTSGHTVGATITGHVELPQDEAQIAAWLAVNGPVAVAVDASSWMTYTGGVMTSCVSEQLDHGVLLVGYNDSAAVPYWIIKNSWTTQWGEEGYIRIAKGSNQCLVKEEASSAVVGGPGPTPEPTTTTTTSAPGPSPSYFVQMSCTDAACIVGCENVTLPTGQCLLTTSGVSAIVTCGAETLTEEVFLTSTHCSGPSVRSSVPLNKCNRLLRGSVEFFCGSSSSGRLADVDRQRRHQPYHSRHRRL
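Z-FR-AMC hydrolysis (2 uM substrate) by cruzain (1.5 nM) monitored kinetically at ex 360/em 450 nm after 15 min room-temperature compound exposure; 0.01% Triton X-100, pH 5.5, 5 mM DTT.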
Cruzain noTriton – cruzain (T. cruzi) inhibition without detergent | P25779 | purified cruzain, Z-FR-AMC fluorescence, no detergent | Potency, µM, most hits filed as inhibitors | actives 2.3% (n = 200,000); note: nearly all actives have a fitted effect of over 40% in size
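Detergent-free condition (0.00005% Triton X-100) in acetate buffer pH 5.5 with DTT. 1.5 nM enzyme and compound were pre-mixed 15 min, then 2 uM Z-FR-AMC substrate added; reaction progress from fluorescence change between first and third reads (60 s).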
Of the large screens only hits and unclear results are named; the others gave an inactive call. Calls come from the whole dose curve; as a rule, active = well fitted curve in the direction sought with a large enough effect; inconclusive = small, poorly fitted or top-dose-only effect, or another doubt; inactive = no such curve, though single readings can be large; an effect the other way counts as inactive or inconclusive.

FC(F)(F)c1cc(NC(=S)N2c3ccccc3-n3cccc3[C@H]2c2cccnc2)cc(C(F)(F)F)c1	none
Cc1cc(-c2ccc(S(=O)(=O)Nc3ccc(Cl)cc3C)cc2)on1	none
Cc1ccc(NC(=O)Nc2nc(-c3ccc(C)s3)cs2)cc1	Cruzain noTriton 25µM
COc1ccc2c(c1)CCc1c(C(=O)Nc3ccc(C#N)cc3)noc1-2	none
COc1ccc(C(=S)N2CCNCC2)cc1	none
O=C(NCC(c1cccnc1)N1CCOCC1)C(=O)Nc1cccc(Cl)c1 (stereo not given)	none
CCc1ccc(-c2cc(C)no2)cc1S(=O)(=O)N1CCN(c2cccc(Cl)c2)CC1	Cruzain noTriton 25µM
CN1CCN(c2ncc3ncc(=O)n(C[C@H]4CCCO4)c3n2)CC1	Cruzain Triton inconclusive, Cruzain noTriton 20µM
COc1cccc(CNC(=O)CSc2cc(C)[nH]c(=O)n2)c1	Cruzain noTriton inconclusive
COc1ccccc1C(CC(=O)Nc1ccc(Cl)cc1)c1ccc(OC(C)C)cc1 (stereo not given)	Cruzain noTriton 3.16µM
CS(=O)(=O)N1CCC2(CC1)CN(c1ncccn1)C2	Cruzain noTriton 15.8µM
CCNc1ccc(-c2nc(-c3ccco3)no2)cc1[N+](=O)[O-]	none
Clc1ccc2c(N3CCC(CCC4CCN(c5ncnc6cc(Cl)ccc56)CC4)CC3)ncnc2c1	none
COC(=O)N/N=C/c1ccc(-c2cccc(Cl)c2)o1	none
Cc1ccc(NC2=C/C(=N/S(=O)(=O)c3cccs3)c3ccccc3C2=O)cc1C	Cruzain noTriton 10µM
C/C(=N\NC(=S)NCCc1ccccc1)c1ccc(C#N)cc1	Cruzain noTriton 10µM
Cc1oc2ccc(O)c(CN3CCN(Cc4ccccc4)CC3)c2c1C(=O)Nc1ccccc1	none
COc1cc(NC(=O)C(CC(C)C)NS(=O)(=O)c2ccc3c(c2)oc(=O)n3C)c(C(=O)O)cc1OC (stereo not given)	none
COc1ccc(CCn2c(N)c(S(=O)(=O)c3cccs3)c3nc4ccccc4nc32)cc1OC	none
Cc1cc(C(F)(F)F)c(C#N)c(SCC(=O)Nc2nc3cc(Br)ccc3s2)n1	Cruzain noTriton 20µM
Cc1ccc(S(=O)(=O)NC(=O)O[C@@H]2C(=O)c3cc(Br)ccc3O[C@H]2c2ccc3c(c2)OCO3)cc1	none
COC(=O)[C@@H]1CCCN1C(=O)[C@H]1C[C@@H]1[C@H](NC(=O)OCc1ccccc1)c1ccccc1	none
CC(=O)N1CCc2cc(CNS(=O)(=O)c3ccc(C(C)(C)C)cc3)ccc21	none
CCN(C(=O)c1cc2c(s1)-c1c(C)cccc1OC2)c1ccccc1F	none
Cc1ccc(N2C(=O)CS(=O)(=O)C23C(=O)N(Cc2ccccc2C)c2ccccc23)cc1Cl (stereo not given)	Cruzain noTriton 2µM
CCCCOC(=O)c1ccc(NC(=O)CSc2nc3c(c(=O)[nH]2)CCCC3)cc1	none
COc1ccc2c(c1)c(CC(=O)Nc1c(C)cccc1C)c(C)n2C(=O)c1ccc(Cl)cc1	none
O=C(CN1c2ccccc2Sc2ccccc21)NNC(=S)Nc1ccc(Cl)cc1Cl	Cruzain noTriton 10µM
CS(=O)(=O)c1ccc([C@H](O)[C@H](CF)NC(=O)C(Cl)Cl)cc1	none
Cc1cccc(CS(=O)(=O)CC2Nc3ccc(C(=O)NCc4ccccc4Cl)cc3NC2=O)c1 (stereo not given)	Cruzain noTriton inconclusive
CC(C)CCNC(=O)CN1C(=O)c2cccnc2Oc2ccccc21	none
O=C(/C=C/c1cccc(Cl)c1)Nn1c(-c2cccs2)nc2ccccc2c1=O	Cruzain noTriton 13µM
COc1cc2c(-c3ccccc3C)nc3c(c(C)nn3-c3ccccc3)c2cc1OC	none
CC(=O)Nc1sc(NC(=O)c2ccccc2)nc1-c1cccs1	none
Cc1cccc2cc(C#N)c(SCC(=O)NCc3cccs3)nc12	Cruzain noTriton 6.31µM
CN(C)S(=O)(=O)c1ccc(C(=O)Nc2nnc(SCc3ccccc3)s2)cc1	Cruzain noTriton 3.2µM
Cc1ccc(C(=O)Nc2nc(-c3ccc([N+](=O)[O-])cc3)cs2)o1	none
O=[N+]([O-])c1cccc(C(=S)N2CCN(c3ccccc3)CC2)c1	none
CCC(C)NC(=O)CSc1ccc(Cl)cc1 (stereo not given)	none
Cc1nc2cnc(N3CCN(C)CC3)nc2n(Cc2ccc(F)cc2)c1=O	none
O=[N+]([O-])c1ccc(Nc2nc(N/N=C\c3ccc4c(c3)OCO4)nc(N3CCCCC3)n2)cc1	Cruzain noTriton 7.94µM
Cc1cc(C)c(C#N)c(SCc2nnc(-c3ccccc3)o2)n1	none
COc1cc(NC(=O)c2cccs2)c(C(=O)OCC(=O)NC(=O)NC(C)(C)C)cc1OC	Cruzain noTriton inconclusive
COc1cccc(-n2c(SCc3ccc(F)cc3)nc3c([nH]c4ccccc43)c2=O)c1	Cruzain noTriton 10µM
Cn1c(NCCO)nc2c1c(=O)n(Cc1ccccc1Cl)c(=O)n2C	none
COc1ccc(NC(=O)C2CCN(C3=NS(=O)(=O)C(c4ccc(C)c(C)c4)=C3C)CC2)c(OC)c1	none
CN(C)c1ncc2ncc(=O)n(C[C@H]3CCCO3)c2n1	none
COc1ccc(C(C(=O)NC2CCCC2)N(C(=O)c2snc(-c3ccc(F)cc3)c2N)c2ccc(OC)cc2)cc1 (stereo not given)	Cruzain noTriton 25µM
Cc1ccc(-c2nnc(SCC(=O)N3CCN(c4ccccc4)CC3)o2)cc1	Cruzain noTriton 10µM
COC(=O)c1c(NC(=O)c2c(-c3ccccc3Cl)noc2C)sc2c1CCC2	Cruzain noTriton 12.6µM
COc1ccc(Cl)cc1S(=O)(=O)Nc1cccc(-c2ccc(N3CCOCC3)nn2)c1	none
Cc1cc(C)c2c(c1)NC(c1cc3c(cc1Br)OCO3)C1CC=CC21 (stereo not given)	Cruzain noTriton 20µM
COc1ccc(Nc2ncc3c(n2)CCN(Cc2sccc2C)C3)c(OC)c1	none
COC(=O)CC[C@@H](C)[C@H]1CC[C@H]2[C@@H]3CC[C@@H]4C[C@H](O)CC[C@]4(C)[C@H]3C[C@H](O)[C@]12C	Cruzain noTriton inconclusive
COc1ccccc1/C=N/n1c(N)c(S(=O)(=O)c2cccs2)c2nc3ccccc3nc21	Cruzain noTriton 7.9µM
CCc1ccc2nc(N(Cc3cccnc3)C(=O)c3cccs3)sc2c1	none
O=C(CC1SC(=NCCc2ccccc2)N(/N=C/c2cccs2)C1=O)Nc1ccc(Cl)cc1 (stereo not given)	Cruzain noTriton 13µM
COC(=O)C1=CN(C)C=C(C(=O)OC)C1c1ccc(O)c(OC)c1	none
O=C(NCc1ccco1)c1ccc2c(c1)N(Cc1ccccc1F)C(=O)c1ccccc1S2(=O)=O	none
CC(=O)Nc1c2c(nn1-c1ccc(C)cc1C)CSC2	none
COc1cccc(NC(=O)C(=O)NCCc2sc(-c3cccc(C)c3)nc2C)c1	none
CCN1CC=C2C(C1)C(c1ccc(Cl)s1)C(C#N)=C(N)C2(C#N)C#N (stereo not given)	Cruzain Triton 25µM, Cruzain noTriton 25µM
CC(=O)Nc1ccc(NC(=O)CN2C(=O)CN(C)C(=O)c3ccccc32)cc1	none
Cc1ccc(-c2csc3ncnc(SCC(=O)c4ccc5c(c4)OCCO5)c23)cc1	Cruzain noTriton 10µM
COc1ccc2cc(C(=O)NCc3ccc4c(c3)CCN4C(=O)c3ccccc3)[nH]c2c1	Cruzain noTriton inconclusive
CNC(=S)N/N=C/c1cccc(OCc2ccccc2F)c1	Cruzain noTriton inconclusive
CC1=C(SCCC#N)S/C(=C2\SC(C)=C(SCCC#N)S2)S1	Cruzain noTriton 25µM
CC(=O)c1cccc(NC(=O)Cn2c(SCC(=O)Nc3ccc(F)cc3)nc3ccccc32)c1	Cruzain noTriton inconclusive
